In all, about 57,000 sequences went through this assay and about 4,100 (7.2%) were called active. No stated cut-off is given here; in the data, active = GI50 up to about 1.1 µM and inactive = higher. Only a sample is shown. Results with a measured potency or affinity are listed apart.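 Growth conditions: 96-well plates. Treatment: test compound, 48 hours, 5 concentrations. Analysis: linear interpolation between bracketing concentrations; unreached endpoints set to highest concentration. Abbreviation: GI50, concentration required for 50% inhibition of growth.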

The subject of the assay is COLO 205. The assay is described as follows: NCI tumour cell line growth inhibition, 48 h.
On to “[Bis(aminomethyl)pentamethylenesilane]dichloropaltinum(II), CHEMBL2146202”, for which the GI50 was found to be 2.07 µM. “[Bis(aminomethyl)tetramethylenesilane]tetrachloropaltinum(IV), CHEMBL2146189” came in with a GI50 of 8.51 µM. With “[Bis(aminomethyl)dimethylsilane]dichloroplatinum (II), CHEMBL2146201” the figure was 24.3 µM; with “cis-Bis[[(trimethylsilyl)methyl]amino]tetrachloroplatinum(IV), CHEMBL2146191”, 2.07 µM; with “[Bis(aminomethyl)tetramethylenesilane]dichloropaltinum(II), CHEMBL2146205”, 20.1 µM.

Regarding “[Bis(aminomethyl)pentamethylenesilane]tetrachloropaltinum(IV), CHEMBL2146204”, the GI50 came out at 1.53 µM. For “[Bis(aminomethyl)ethylmethylsilane]tetrachloroplatinum(IV), CHEMBL2146192” the value was 5.15 µM; for “mu-(1,7-nanodiamine-N,N')bis-(cis-aminedichloroplatimum (II)), CHEMBL2146215”, 6 µM; for “[Bis(aminomethyl)dimethylsilane]tetrachloroplatinum(IV), CHEMBL2146190”, 11.6 µM.

“[Bis(aminomethyl)diethylsilane]tetrachloroplatinum(IV), CHEMBL2146203” had a GI50 of 11.9 µM.

CISPLATIN, CHEMBL11359 showed a GI50 of 13.4 µM.

For the origin of these results see ChEMBL document CHEMBL1201862, “PubChem BioAssay data set” (2004).
